In PubChem BioAssay AID588689 (Southern Research Specialized Biocontainment Screening …, 2011):
The whole screen tested about 340,000 compounds, of which about 1,000 (0.29%) were called active. Cut-off read from the data, not from the text of the source: inconclusive = inhibition above about 29% without an active follow-up result; inactive = below that. The list is a sample of the results. Results with a measured potency or affinity are listed apart.

Biological target: Genome polyprotein (Dengue virus type 2 (strain 16681-PDK53)) (UniProt P29991)
Assay: flavivirus cap methylation enzyme inhibition – biochemical, confirmation dose response, primary screen (AID 588689)
Settings: Dengue-2 NS5 methyltransferase capping enzyme assay, at 25 µM, stronger effect = higher value
[1] = measured here: pilot screen replicate inhibition

Row | Structure (SMILES) | inhibition | inhibition [1]
1 | Cc1cc(-c2ccco2)n(CC(=O)NCCCc2ccccc2)n1 | -4.87% (inactive) | –
2 | N#Cc1c(-c2ccccc2)nc(SCc2cccc(Cl)c2)[nH]c1=O | 19.5% (inactive) | –
3 | COC(=O)c1cccc(CSc2nc(-c3ccccc3)c(C#N)c(=O)[nH]2)c1 | 11.1% (inactive) | –
4 | O=C(CCC(=O)N1CCCC(Nc2ccccc2)C1)c1ccc(F)cc1 (stereo not drawn) | 2.72% (inactive) | –
5 | COCCOC(=O)c1sc2nc[nH]c(=O)c2c1C | -12.3% (inactive) | –
6 | Cc1ccc(S(=O)(=O)N2CCN(Cc3cccnc3)CC2)cc1 | 2.57% (inactive) | –
7 | CC(=O)Nc1ccc(S(=O)(=O)N(C)CC(=O)OC(C)C(=O)NC2CCCCC2)cc1 (stereo not drawn) | -5.07% (inactive) | –
8 | COc1cccc(C(C[N+](=O)[O-])c2c(C)[nH]n(-c3ccccc3)c2=O)c1 (stereo not drawn) | 8.91% (inactive) | –
9 | Cc1[nH][nH]c(=O)c1C(c1ccccc1[N+](=O)[O-])C(C#N)C#N (stereo not drawn) | -2.95% (inactive) | –
10 | Cc1c(C(c2cccc([N+](=O)[O-])c2O)c2c(C)n(C)n(-c3ccccc3)c2=O)c(=O)n(-c2ccccc2)n1C | -5.62% (inactive) | –
11 | COc1ccccc1N=Nc1c(C)[nH]n(-c2ccccc2)c1=O | 1.98% (inactive) | -4.55%
12 | Cc1[nH]n(-c2ccccc2)c(=O)c1C(C[N+](=O)[O-])c1ccccc1Cl (stereo not drawn) | -8.87% (inactive) | –
13 | Cc1[nH][nH]c(=O)c1[C@@H](c1ccccc1[N+](=O)[O-])C(C#N)C#N | 14.4% (inactive) | –
14 | S=C(Nc1ccccc1Cl)NC1CCCCCC1 | -2.33% (inactive) | –
15 | Cc1nnc(SCC(=O)Nc2nsc(-c3ccc(Cl)cc3)n2)s1 | 2.61% (inactive) | –
16 | CCOc1ccc(S(=O)(=O)N2CCN(S(=O)(=O)c3ccc(C(C)=O)cc3)CC2)cc1 | -2.49% (inactive) | –
17 | CC1CN(CCc2ccccc2)C(C)C/C1=N/O (stereo not drawn) | -3.09% (inactive) | –
18 | Cc1c(Cl)cccc1NC(=S)N(Cc1cccnc1)Cc1ccccc1Cl | -4.52% (inactive) | –
19 | O=C(NCCS(=O)(=O)NCc1cccs1)c1ccccc1 | 0% (inactive) | –
20 | COc1ccc(C(=O)c2ccccc2C(=O)c2ccccc2)cc1 | -0.81% (inactive) | –
21 | Cc1cc(/C=C2/C(=O)NN(c3ccccc3)C2=O)c(C)n1-c1ccc(O)cc1 | 5.82% (inactive) | –
22 | Cc1cc(/C=C2/C(=O)NN(c3ccccc3)C2=O)c(C)n1-c1cccc(O)c1 | 6.37% (inactive) | –
23 | COC(=O)C1=C(C)NC(=O)/C1=C\c1cc(C)n(-c2ccccc2)c1C | 5.15% (inactive) | –
24 | COC(=O)C1=C(C)NC(=O)/C1=C\c1cc(C)n(-c2ccccc2F)c1C | 5.5% (inactive) | –
25 | Cc1nc(SCC(=O)N2CC(=O)Nc3ccccc32)nc(C)c1C | 2.34% (inactive) | –
26 | Cc1ccc(CS(=O)Cc2ccc(C(=O)NCc3ccc4c(c3)OCO4)o2)cc1 (stereo not drawn) | -13.8% (inactive) | –
27 | CC1CC(C)CN(S(=O)(=O)c2cccc(C(=O)N3CCN(c4ccc(F)cc4)CC3)c2)C1 (stereo not drawn) | -0.73% (inactive) | –
28 | CC(C)NC(=O)C1CCN(C(=O)N(C)C)CC1 | 0.71% (inactive) | –

Row | Structure (SMILES) | inhibition | inhibition [1]
29 | O=C(O)c1ccc(NC(=S)NC(=O)c2ccc(-c3ccc(Br)cc3)o2)cc1 | -8.03% (inactive) | –
30 | Cc1c(NC(=S)NC(=O)c2ccc(-c3ccc(Cl)cc3)o2)cccc1C(=O)O | 8.19% (inactive) | –
31 | O=Nc1c(-c2ccccc2)n(O)[n+]([O-])c1-c1ccccc1 | -16.7% (inactive) | –
32 | COc1cccc(CN2CC(C(=O)NCCN3CCOC3=O)CCC2=O)c1 (stereo not drawn) | -9.76% (inactive) | –
33 | COC(=O)C1=CN(c2ccc(OC)cc2)C=C(C(=O)OC)C1c1ccc([N+](=O)[O-])cc1 | -9.75% (inactive) | –
34 | Cc1ccc(Cn2nnc(C(=O)Nc3cccc(C)c3C)c2N)cc1 | -0.68% (inactive) | –
35 | Cc1cccc(S(=O)(=O)Nc2ccc(-n3c(C)nc4ccccc4c3=O)cc2)c1 | -5.8% (inactive) | –
36 | C=CCOc1ccc(Oc2cc(C)nc(SC)n2)nn1 | -6.11% (inactive) | –
37 | C=CCOc1ccc(S(C)(=O)=O)cc1 | 1.32% (inactive) | –
38 | CSc1nc(Cl)c(Cc2ccc(OC(C)C)cc2)c(N(C)C)n1 | -2.55% (inactive) | –
39 | CSc1nc(O)c(C(c2ccccc2)c2c(O)nc(SC)[nH]c2=O)c(=O)[nH]1 | -1.55% (inactive) | –
40 | COc1nc(SC)nc(Cl)c1Cc1ccc(OC(C)C)cc1 | -6.55% (inactive) | –
41 | CSc1nc(O)c(C(c2ccc(C)cc2)c2c(O)nc(SC)[nH]c2=O)c(=O)[nH]1 | 5.27% (inactive) | 4.26%
42 | CN1CCN(C(=O)/C(=C/c2cn(S(=O)(=O)N(C)C)c3ccccc23)NC(=O)c2ccccc2F)CC1 | -5.9% (inactive) | –
43 | CCC(C(=O)Nc1cccnc1)n1c(=O)[nH]c2ccccc2c1=O (stereo not drawn) | -5.9% (inactive) | –
44 | Cc1ccc(NC(=O)C2CCCN(C(=O)Nc3ccc(F)cc3)C2)cc1 (stereo not drawn) | -4.13% (inactive) | –
45 | Cc1cc(=O)[nH]c(-c2cccs2)n1 | 10.8% (inactive) | –
46 | CC[C@H](C)Cc1cn([C@@H](CCCN=C(NC(=O)OC(C)(C)C)NC(=O)OC(C)(C)C)C(=O)NCCCCCCCCCCC(=O)N2CCN(C(=O)OC(C)(C)C)CC2)nn1 | -0.83% (inactive) | –
47 | Cc1csc(N(C(=O)c2cccc(S(=O)(=O)N(C)C)c2)c2ccccc2)n1 | -1.38% (inactive) | –
48 | CCC(C(=O)OCC(=O)Nc1ccc2[nH]c(=O)[nH]c2c1)c1ccccc1 (stereo not drawn) | 2.16% (inactive) | –
49 | COc1ccc(N(CC(=O)NCCSCc2ccco2)S(=O)(=O)c2ccccc2)cc1 | -3.68% (inactive) | –
50 | Fc1cccc(/C=N/Nc2nccnc2Cl)c1 | -2.31% (inactive) | –
51 | Cc1ccc([C@H]2C(C(=O)O)=CC[C@@H](c3ccc(C)cc3)N2S(=O)(=O)c2ccccc2C)cc1 | 13.7% (inactive) | –
52 | Cc1ccc([C@@H]2CC=C(C(=O)O)[C@H](c3ccccc3)N2S(=O)(=O)c2ccccc2C)cc1 | 11.1% (inactive) | –
53 | Cc1ccccc1S(=O)(=O)N1[C@@H](c2ccccc2)C(C(=O)O)=CC[C@H]1c1ccc(Cl)cc1 | 12.8% (inactive) | –
54 | Cc1ccccc1S(=O)(=O)N1[C@@H](c2ccc(Cl)cc2)C(C(=O)O)=CC[C@H]1c1ccc(Cl)cc1 | 23.8% (inactive) | 2.15%
55 | COc1cccc(NC(=O)c2ccc(N3C(=O)C4CC=CCC4C3=O)cc2)c1 (stereo not drawn) | 0.77% (inactive) | –
